The results in this text go back to PubChem BioAssay (NCI).

Where “and” joins values, the source holds several entries; their conditions need not be identical. Equal entries are not always repeated. The panel holds about 83,000 compounds, 20% with a hit somewhere; the sample as a whole holds those more often.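 Compound tested at a single concentration for 48 hours in 96-well plates; a percent growth value below 10 was scored as active.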 A number with no mark means an inactive call. Calls of active or inactive are those of the source.

Some test systems named below: HCT-15 colon; HT29 colon; SNB-75 CNS; SNB-19 CNS; U251 CNS; PC-3 prostate; SK-MEL-5 melanoma; UACC-62 melanoma; SK-MEL-28 melanoma; SK-MEL-2 melanoma; SN12C renal; UO-31 renal; TK-10 renal; A498 renal; CCRF-CEM leukemia; MOLT-4 leukemia; LOX IMVI melanoma; EKVX NSCLC.
Common to all, as to assay: NCI-60 one-dose screen, 48 h (100 = growth as untreated, 0 = no growth, -100 = all killed)
A further assay relates to ACHN renal. The note with it: 10 µM unless noted.
The test system of a further assay is CAKI-1 renal. The conditions noted are these: 10 µM unless noted.

Regarding `CC(C)(C)CC(N)=O`, the growth in the assay on HCT-15 colon (10 µM unless noted) was 94.9%; in the assay with HT29 colon (10 µM unless noted) it was 102%; with SNB-75 CNS (10 µM unless noted), 96.4%; with SNB-19 CNS (10 µM unless noted) it was 101%; in the assay with U251 CNS (10 µM unless noted), 95.1%; in the assay with PC-3 prostate (10 µM unless noted) it was 97.9%. Also, the growth with SK-MEL-5 melanoma (10 µM unless noted) is 94.1%; with UACC-62 melanoma (10 µM) it was 103%; in the assay with UACC-62 melanoma (100 µM), 79.5% and 18.4%; in the assay with SK-MEL-28 melanoma (10 µM unless noted) it was 102%; in the assay on SK-MEL-2 melanoma (10 µM unless noted), 102%; with SN12C renal (10 µM unless noted), 102%. For the same compound, the growth is 104% with UO-31 renal (10 µM unless noted); 100% in the assay on TK-10 renal (10 µM); 105% and 103% in the assay on TK-10 renal (100 µM); 96.9% with ACHN renal; 90.7% in the assay with A498 renal (10 µM unless noted); 102% in the assay with CCRF-CEM leukemia (10 µM unless noted). Besides, the growth with MOLT-4 leukemia (10 µM unless noted) is 108%.

For the compound `O=C1C(=C(O)c2ccccc2)C(=O)c2ccccc21`, the growth in the assay with HCT-15 colon (10 µM unless noted) is 102%; in the assay with HT29 colon (10 µM unless noted), 109%; with SNB-75 CNS (10 µM unless noted), 76.5%; in the assay on SNB-19 CNS (10 µM unless noted), 98.1%; with U251 CNS (10 µM unless noted), 109%; with PC-3 prostate (10 µM unless noted), 94.5%. Moreover, the growth was 107% in the assay on SK-MEL-5 melanoma (10 µM unless noted); 96% with UACC-62 melanoma (10 µM unless noted); 99% in the assay on LOX IMVI melanoma (10 µM unless noted); 105% with SK-MEL-28 melanoma (10 µM unless noted); 105% with SK-MEL-2 melanoma (10 µM unless noted); 104% with EKVX NSCLC (10 µM unless noted). The growth in the assay on SN12C renal (10 µM unless noted) is 102%; in the assay on UO-31 renal (10 µM unless noted) it was 85.5%; in the assay on TK-10 renal (10 µM unless noted), 111%; in the assay on ACHN renal, 103%; in the assay on CAKI-1 renal, 92.9%; in the assay on A498 renal (10 µM unless noted), 123%. Moreover, the growth in the assay with CCRF-CEM leukemia (10 µM unless noted) is 73.7%.

As for `CN1CCCc2cc(/C=C3\SC(=S)N(C(Cc4ccc(O)cc4)C(=O)O)C3=O)ccc21` (centres undefined), the growth is 101% with HCT-15 colon (10 µM unless noted); 110% with HT29 colon (10 µM unless noted); 89.9% with SNB-75 CNS (10 µM unless noted); 92.2% in the assay with SNB-19 CNS (10 µM unless noted); 94.7% with U251 CNS (10 µM unless noted); 101% in the assay with PC-3 prostate (10 µM unless noted). In addition, the growth was 100% in the assay with SK-MEL-5 melanoma (10 µM unless noted); 93.6% in the assay with UACC-62 melanoma (10 µM unless noted); 93.8% with LOX IMVI melanoma (10 µM unless noted); 113% in the assay with SK-MEL-28 melanoma (10 µM unless noted); 103% in the assay with SK-MEL-2 melanoma (10 µM unless noted); 91.6% with EKVX NSCLC (10 µM unless noted). For the same compound, the growth in the assay on SN12C renal (10 µM unless noted) is 93.3%; in the assay on UO-31 renal (10 µM unless noted) it was 79.7%; with TK-10 renal (10 µM unless noted) it was 102%; in the assay with ACHN renal it was 103%; in the assay with CAKI-1 renal, 89%; in the assay with A498 renal (10 µM unless noted), 87.8%. The growth in the assay on CCRF-CEM leukemia (10 µM unless noted) was 106%.

Take `CCOC(=O)C(=CCC(C)C)C(=O)OCC`: the growth is 100% in the assay with HCT-15 colon (10 µM unless noted); 104% in the assay on HT29 colon (10 µM unless noted); 93.1% in the assay on SNB-75 CNS (10 µM unless noted); 98.7% with SNB-19 CNS (10 µM unless noted); 98.8% in the assay with U251 CNS (10 µM unless noted); 95.5% in the assay with PC-3 prostate (10 µM unless noted). The growth is 103% in the assay with SK-MEL-5 melanoma (10 µM unless noted); 93% in the assay with UACC-62 melanoma (10 µM unless noted); 93.3% with LOX IMVI melanoma (10 µM unless noted); 107% in the assay on SK-MEL-28 melanoma (10 µM unless noted); 113% with SK-MEL-2 melanoma (10 µM unless noted); 112% in the assay with EKVX NSCLC (10 µM unless noted). Further, the growth in the assay on SN12C renal (10 µM unless noted) was 90.5%; in the assay on UO-31 renal (10 µM unless noted), 78.5%; with TK-10 renal (10 µM unless noted) it was 121%; in the assay on ACHN renal, 103%; with CAKI-1 renal it was 99.4%; with A498 renal (10 µM unless noted) it was 76.2%. Besides, the growth with CCRF-CEM leukemia (10 µM unless noted) is 108%.

`COc1ccc(C(=O)/C=C/c2ccc(OCc3cccc(C(F)(F)F)c3)c(OC)c2)cc1OC`: the growth was 73% with HCT-15 colon (10 µM); 14.4% with HCT-15 colon (100 µM); 54.3% in the assay on HT29 colon (10 µM); 19.6% with HT29 colon (100 µM); 93.6% with SNB-75 CNS (10 µM); -27.5% (active) in the assay with SNB-75 CNS (100 µM). The growth with SNB-19 CNS (10 µM) was 93.9%; in the assay on SNB-19 CNS (100 µM) it was -21.9% (active); in the assay with U251 CNS (10 µM), 75%; in the assay on U251 CNS (100 µM), -51.7% (active); in the assay on PC-3 prostate (10 µM), 69.1%; in the assay with PC-3 prostate (100 µM), -7.78% (active). For the same compound, the growth was 76.5% in the assay on SK-MEL-5 melanoma (10 µM); -34.4% (active) with SK-MEL-5 melanoma (100 µM); 78.4% in the assay with UACC-62 melanoma (10 µM); 20.7% in the assay with UACC-62 melanoma (100 µM); 51% in the assay on LOX IMVI melanoma (10 µM); 10% with LOX IMVI melanoma (100 µM). In addition, the growth was 89.1% in the assay with SK-MEL-2 melanoma (10 µM); 32.6% with SK-MEL-2 melanoma (100 µM); 114% in the assay on EKVX NSCLC (10 µM); 16.1% in the assay on EKVX NSCLC (100 µM); 97% with SN12C renal (10 µM); 17% with SN12C renal (100 µM). Besides, the growth in the assay with UO-31 renal (10 µM) is 67.2%; in the assay with UO-31 renal (100 µM), 24.6%; in the assay with TK-10 renal (10 µM) it was 117%; with TK-10 renal (100 µM), 7.32% (active); with ACHN renal, 93.4%; with A498 renal (10 µM), 93.9%. Also, the growth in the assay on A498 renal (100 µM) is -12.8% (active); in the assay on CCRF-CEM leukemia (10 µM) it was 51.1%; with CCRF-CEM leukemia (100 µM), 12.6%; in the assay with MOLT-4 leukemia (10 µM), 42.2%; in the assay with MOLT-4 leukemia (100 µM), -3.95% (active).

Turning to `CC(=O)/C=C/c1ccc(N(CCO)Cc2ccc(C(C)(C)C)cc2)cc1`, the growth in the assay with HCT-15 colon (10 µM) is 62.5%; in the assay with HCT-15 colon (100 µM), -83% (active); in the assay on HT29 colon (10 µM), 59.4%; with HT29 colon (100 µM), -81.5% (active); in the assay on SNB-75 CNS (10 µM), 76.3%; in the assay with SNB-75 CNS (100 µM), -92.3% (active). Also, the growth with U251 CNS (10 µM) was 75.9%; in the assay with U251 CNS (100 µM), -100% (active); with PC-3 prostate (10 µM), 66%; in the assay on PC-3 prostate (100 µM), -90.3% (active); in the assay with SK-MEL-5 melanoma (10 µM) it was 70%; in the assay with SK-MEL-5 melanoma (100 µM), -99.5% (active). Also, the growth with UACC-62 melanoma (10 µM) is 76.5%; with UACC-62 melanoma (100 µM), -86.3% (active); with LOX IMVI melanoma (10 µM), 62.4%; with LOX IMVI melanoma (100 µM) it was -100% (active); with SK-MEL-28 melanoma (10 µM) it was 89.1%; with SK-MEL-28 melanoma (100 µM), -90.7% (active). The growth in the assay with SK-MEL-2 melanoma (10 µM) was 93.3%; in the assay with SK-MEL-2 melanoma (100 µM), -75.2% (active); in the assay on EKVX NSCLC (10 µM) it was 57.4%; with EKVX NSCLC (100 µM) it was -86.5% (active); in the assay with SN12C renal (10 µM), 73%; in the assay with SN12C renal (100 µM), -86.4% (active). Also, the growth in the assay on UO-31 renal (10 µM) was 47.2%; in the assay with UO-31 renal (100 µM), -100% (active); in the assay with TK-10 renal (10 µM) it was 96.7%; in the assay with TK-10 renal (100 µM), -96.7% (active); in the assay with A498 renal (10 µM), 78.6%; in the assay with A498 renal (100 µM) it was -98.3% (active). The growth in the assay on CCRF-CEM leukemia (10 µM unless noted) is -47.9% [100 µM] (active); in the assay on MOLT-4 leukemia (10 µM), 54%; in the assay on MOLT-4 leukemia (100 µM), -47.4% (active).
